From PubChem BioAssay
Rows were chosen to be rich in hits. Some 22% of all compounds tested hit in one or more screens of this group.
Pf growth 96h – P. falciparum growth inhibition at 96 hour, primary screen for plastid delayed-death inhibitors. P. falciparum luciferase reporter growth, 96 h. Potency, µM (titrated, usually from 28.7 µM), usual class: inhibitors. 6.9% of 320,000 active
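Delayed-death screen, second-generation endpoint: infected erythrocytes, 2% hematocrit, 0.05% parasitemia final; 96 hours at 37 C, 5% CO2; luciferase detection reagent; luminescence decrease equals reduced growth.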
Shiga inhibitor – Shiga toxin inhibition; Vero cells, Shiga toxin protein synthesis inhibition reporter; 9.2% of 290,000 active; inhibition, % at 38.7 µM; AID 2315; in the data active = inhibition mostly above about 28%, no sharp cut-off; inactive = mostly below about 43%
CHX counter – counter-screen hit for Shiga toxin inhibitors, cycloheximide; cell reporter, cycloheximide protein synthesis inhibition counterscreen; max response, %; 12% of 300,000 active; AID 2314; in the data active = max response mostly above about 13%, no sharp cut-off; inactive = mostly below about 14%; also: read at 38.3 µM for the half of the compounds with a filed dose
LmPK inh – blocks Leishmania mexicana pyruvate kinase activity; 0.37% of 290,000 active; Q27686; Potency, µM (top dose mostly 57.5 µM), most hits filed as inhibitors; purified LmPK, Kinase-Glo ATP luminescence, 1 h
Target sequence (Q27686 whole entry, looked up): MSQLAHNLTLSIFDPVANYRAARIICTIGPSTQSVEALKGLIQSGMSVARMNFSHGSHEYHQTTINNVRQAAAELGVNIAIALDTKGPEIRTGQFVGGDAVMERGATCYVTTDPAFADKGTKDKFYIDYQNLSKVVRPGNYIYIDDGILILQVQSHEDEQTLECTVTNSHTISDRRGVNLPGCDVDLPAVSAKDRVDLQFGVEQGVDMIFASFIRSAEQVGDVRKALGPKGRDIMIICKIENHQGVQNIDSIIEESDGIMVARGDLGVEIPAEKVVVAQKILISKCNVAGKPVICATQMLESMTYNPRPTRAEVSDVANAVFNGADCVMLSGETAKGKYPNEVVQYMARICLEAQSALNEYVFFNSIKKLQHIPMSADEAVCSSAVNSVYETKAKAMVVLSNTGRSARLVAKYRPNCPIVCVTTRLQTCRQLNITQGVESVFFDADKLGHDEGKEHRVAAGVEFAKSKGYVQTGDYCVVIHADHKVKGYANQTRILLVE
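Purified LmPK (0.1 nM) with 0.5 mM PEP and 0.1 mM ADP in imidazole buffer pH 7.2 with MgCl2/KCl, 1 h at room temperature. ATP formed was read by luciferase luminescence and normalized to no-enzyme and uninhibited controls.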
Pf growth 48h – P. falciparum growth inhibition at 48 hours (one generation). P. falciparum luciferase growth in erythrocytes, 48 h. Potency, µM (doses to about 28.7 µM), actives largely listed as inhibitors. 5.9% of 310,000 active
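Luminescence readout; reporter = integrated firefly luciferase in P. falciparum. RBC culture at 2% hematocrit, 0.1% parasitemia final, 37 C/5% CO2; decreased signal taken as growth inhibition.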
Large screens that a line does not name were inactive. Unless noted, calls follow the shape of the dose curve; as a rule, active = well fitted inhibition curve with a large enough effect; inconclusive = small, poorly fitted or top-dose-only effect, or another doubt; inactive = no such curve, though single readings can be large or run the other way.

CCC(C)(C(=O)Nc1ccc(OC)cc1)N(C)C(=O)Cn1nnnc1N (centres undefined)	none
O=C(/C=C/c1ccccc1)N1CCOCC1	Pf growth 96h 3.3µM
CC(C)(C)C(=O)NC(=S)Nc1ccccc1F	CHX counter 26.4
CCC(=O)NC1=C(NC(C)c2ccccc2)C(=O)c2ccccc2C1=O (centres undefined)	Pf growth 96h 0.93µM (no result: Pf growth 48h)
N#C/C(N)=C(/C#N)N=Cc1cccc(Cl)c1	Pf growth 48h inconclusive
CCOC(=O)c1c(-c2ccccc2)oc2ccc(O)c(CN(C)C)c12	Pf growth 96h inconclusive (no result: Pf growth 48h)
O=c1c2ccccc2cnn1-c1ccc(Cl)nn1	Shiga inhibitor 41.6, CHX counter 18.3
CCOc1ccc(/C=C/C(=O)Oc2ccc(OC)cc2)cc1	Pf growth 96h inconclusive, Pf growth 48h inconclusive
COc1ccc(-c2nsc3c(N4CCCCC4C)ncnc23)cc1 (centres undefined)	none
CCOc1cc(C(C(=O)NCC2CCCO2)N(C(=O)Cn2nnc3ccccc32)c2ccccc2OC)ccc1O (centres undefined)	Pf growth 48h inconclusive
CCOC(=O)C1(CCOC)CCN(Cc2cnc(-c3cccc(C)c3)nc2)CC1	Pf growth 96h inconclusive, Pf growth 48h inconclusive
CSc1ccc(Cl)c(C(=O)Nc2nccs2)c1	Pf growth 48h inconclusive
COCCn1nnnc1C(C(C)C)N(Cc1cccnc1)Cc1ccccc1Cl (centres undefined)	Pf growth 48h 10µM
COc1ccc(-c2noc(-c3cccnc3)n2)cc1OC	Shiga inhibitor 52, CHX counter 17
CCOC(=O)c1ccc(NC(=O)c2ccc3c(c2)C(=O)N(Cc2cccnc2)C3=O)cc1	none
O=S(=O)(NCCc1ccc(Cl)cc1)c1cccc2cccnc12	Pf growth 96h 9.3µM
O=C(NCc1cccnc1)c1nn2cccnc2c1Cl	Pf growth 48h inconclusive
COc1cc(/C=N/Nc2ccc(Cl)c(C(=O)O)c2)ccc1OCC(=O)N1C(C)CCCC1C (centres undefined)	Pf growth 96h inconclusive, Shiga inhibitor 59
CCCNC(=O)NC(=O)CSc1nc2ccccc2c(=O)n1Cc1ccncc1	Pf growth 96h 13µM, Pf growth 48h inconclusive
O=C(NCCCc1ccccc1)c1cncc(Br)c1	CHX counter 20
O=C(C1=C[C@@H](C2CCCCC2)C[C@@H](OCc2ccc(CO)cc2)O1)N1CCN(Cc2ccccc2)CC1	Pf growth 96h 4.1µM, Pf growth 48h 4.1µM
COc1cccc2c1OCC(C(=O)OCc1cccnc1)=C2	CHX counter 14.8
COc1ccc(C(=O)Nc2cccc(NC(=O)c3cccs3)c2)cc1OC	Shiga inhibitor 23, CHX counter 20
Cc1ccc(S(=O)(=O)N(C)c2ccc(C(=O)Nc3ccccc3C(=O)N3CCOCC3)cc2)cc1	Pf growth 96h inconclusive
O=S(=O)(O)c1ccc(O)cc1	none (no result: Shiga inhibitor, CHX counter, LmPK inh)
Nc1nc(CSc2nnnn2-c2ccccc2)nc(N2CCCc3ccccc32)n1	Pf growth 48h 10µM (no result: Pf growth 96h)
O=C(Nc1nnc(C2CC2)s1)C1Cc2ccccc2CN1C(=O)c1ccco1 (centres undefined)	Pf growth 96h inconclusive, Shiga inhibitor 39, CHX counter 23
COc1cc(CNc2ncn[nH]2)ccc1OCc1cccc(C)c1	Shiga inhibitor 70, CHX counter 48
CN1CCN(C(c2cccnc2)c2ccc3cccnc3c2O)CC1 (centres undefined)	Pf growth 48h inconclusive (no result: Pf growth 96h)
O=S(=O)(c1cccc(-c2cn3ccccc3n2)c1)N1CCCCC1	Pf growth 96h inconclusive
COc1ccccc1C(=O)NCCCNC(=O)c1ccccn1	none
CCn1c(SCC(=O)N2CCN(c3ccccc3)CC2)nc2c(c1=O)SC(C)C2 (centres undefined)	Pf growth 96h inconclusive, Pf growth 48h inconclusive
c1ccc(-c2nc(NCCCn3ccnc3)c3oc4ccccc4c3n2)cc1	Pf growth 96h 2.33µM, Pf growth 48h 3.29µM
CC1CCCCN1c1ccc(N)cc1C(N)=O (centres undefined)	Pf growth 48h inconclusive
O=[N+]([O-])c1ccc(O)c(/C=N/NC(=S)Nc2ccc(Cl)cc2Cl)c1	Pf growth 96h 0.83µM, Pf growth 48h 2.1µM
Cc1ccc(C(=O)c2nc3c(n2O)CCCC3)cc1	none (no result: Pf growth 48h)
O=C(CCS(=O)(=O)Cc1ccccc1)NCCc1ccccc1	none
N#Cc1cc2c(nc1Cl)CCC2	none
COc1ccc2nc(NC(=O)c3ccc(NC(=O)C4CCCO4)cc3)sc2c1 (centres undefined)	CHX counter 18.6, Pf growth 48h inconclusive
Cc1cc(Cl)c2oc(C(=O)N(C)Cc3nccn3C)c(C)c2c1	Pf growth 48h inconclusive
CCOC(=O)c1ccc(-n2nc(C)cc2C)cc1	Shiga inhibitor active, CHX counter 15.3
CCOC(=O)c1c(C)oc2c1c(C(c1cccnc1)N1CCOCC1)c(O)c1ccccc12 (centres undefined)	Shiga inhibitor 123, CHX counter 49
CC(C)NCC(O)COc1ccc(Br)cc1 (centres undefined)	Pf growth 48h inconclusive
CCOC(=O)CN1C(=O)N[C@@H](c2cccc(C(F)(F)F)c2)[C@H](C(=O)OC)[C@H]1C	none (no result: Pf growth 96h, Shiga inhibitor, CHX counter, Pf growth 48h)
COc1cc(CNc2nnnn2C)cc(OC)c1OC	Pf growth 96h inconclusive (no result: Shiga inhibitor)
O=C1/C(=C/c2ccc([N+](=O)[O-])cc2)CCc2ccccc21	Shiga inhibitor 127, CHX counter 71
COc1ccc(NC(=O)CN2CCN(C(=O)c3ccco3)CC2)c(OC)c1	Pf growth 48h 10.4µM
CCCn1c(SCC(=O)N2CCCC2)nc2c1c(=O)n(C)c(=O)n2C	Pf growth 96h 1.2µM
CC(Sc1ccc(S(=O)(=O)N2CCN(C)CC2)cn1)C(=O)NC1(C#N)CCCCC1 (centres undefined)	Pf growth 48h inconclusive (no result: Shiga inhibitor, CHX counter, LmPK inh)
Cc1nc([N+](=O)[O-])c(Br)n1Cc1ccc(Cl)c(Cl)c1	Pf growth 48h inconclusive
Cc1ccccc1-n1nnnc1SC1CCOC1=O (centres undefined)	Pf growth 96h inconclusive
Cc1ccccc1C(=O)NC1CCN(Cc2nnnn2C(C)(C)C)CC1	none
O=C(N/N=C/c1ccc(O)cc1)c1cccc(C(F)(F)F)c1	none
O=[N+]([O-])c1c(C(Cl)Cl)nn(-c2ccc(Cl)cc2)c1N1CCCCC1	Pf growth 96h inconclusive, Pf growth 48h inconclusive
COc1ccc(C2C(C(=O)Nc3ccccc3)=C(C)Nc3nc(CCCO)nn32)cc1 (centres undefined)	Pf growth 96h 13µM
CC1=C(C(=O)OC2CCCC2)C(c2ccc(C)o2)C2=C(CC(c3cccs3)CC2=O)N1 (centres undefined)	Pf growth 48h 9.3µM
COc1ccc(C(=O)N2CCN(c3ccccn3)CC2)cc1[N+](=O)[O-]	Pf growth 96h inconclusive
CC(c1ccccc1)C(CC(=O)O)C(=O)Nc1ccc(Cl)c(Cl)c1 (centres undefined)	Pf growth 96h inconclusive (no result: Shiga inhibitor)
COC(=O)c1nc(NC(=O)c2cc(OC)c(OC)c(OC)c2)n[nH]1	none
